Screen size: about 5,500 compounds; about 2,000 (36%) were called active. Not shown: some 18% with an inconclusive outcome. Rule as the data show it: active = normalized growth mostly below about 0.91 (no sharp cut-off); inconclusive = no clear call, values can overlap the other calls; inactive = mostly above about 0.92. Some of the results follow.
Assay: chemical genetic growth profiling, strain panel (AID 1159580);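 also: tested at 20 µM; growth read once vehicle control cultures reached saturation at 30 °C; 1 = growth at the plate median or of vehicle wells; lower values mean less growth of the strain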
Settings: growth OD

Measured: normalized growth

CC1(C)O[C@H]2[C@H](O)C[C@](O)(C(N)=O)C[C@H]2O1
inactive: S. cerevisiae deletion strains, locus YJR075W, strain HOC1, active compounds read low 1.03 | S. cerevisiae deletion strains, locus YKL009W, strain mrt4, active compounds read low 1.04 | S. cerevisiae deletion strains, locus YKL068W, active compounds read low 1.01 | S. cerevisiae deletion strains, locus YKL085W, strain MDH1 (second series), active compounds read low 1.03 | S. cerevisiae deletion strains, locus YKL085W, strain MDH1, active compounds read low 1.03 | S. cerevisiae deletion strains, locus YKL160W, strain elf1, active compounds read low 1 | S. cerevisiae deletion strains, locus YKL190W, strain CNB1, active compounds read low 1.02 | S. cerevisiae deletion strains, locus YKR001C, strain vps1, active compounds read low 1.06 | S. cerevisiae deletion strains, locus YKR026C, strain gcn3, active compounds read low 1.01 | S. cerevisiae deletion strains, locus YKR091W, strain srl3, active compounds read low 1.02 | S. cerevisiae deletion strains, locus YLL001W, strain dnm1, active compounds read low 0.999 | S. cerevisiae deletion strains, locus YLL026W, active compounds read low 1.01 | S. cerevisiae deletion strains, locus YLL041C, strain sdh2, active compounds read low 1.02 | S. cerevisiae deletion strains, locus YLR027C, strain aat2, active compounds read low 1.03 | S. cerevisiae deletion strains, locus YLR039C, strain RIC1, active compounds read low 1.25 | S. cerevisiae deletion strains, locus YLR058C, strain SHM2, active compounds read low 1.04 | S. cerevisiae deletion strains, locus YLR102C, strain apc9, active compounds read low 1.01 | S. cerevisiae deletion strains, locus YLR113W, strain HOG1, active compounds read low 1.02 | S. cerevisiae deletion strains, locus YLR221C, strain rsa3, active compounds read low 1.02 | S. cerevisiae deletion strains, locus YLR258W, strain gsy2, active compounds read low 1.01 | S. cerevisiae deletion strains, locus YLR262C, strain YPT6 (second series), active compounds read low 1.08 | S. cerevisiae deletion strains, locus YLR268W, strain sec22, active compounds read low 1.05 | S. cerevisiae deletion strains, locus YLR320W, strain mms22, active compounds read low 1.03 | S. cerevisiae deletion strains, locus YLR330W, strain CHS5, active compounds read low 1.02 | S. cerevisiae deletion strains, locus YLR342W, strain FKS1 (second series), active compounds read low 1.03 | S. cerevisiae deletion strains, locus YLR342W, strain FKS1, active compounds read low 1.01 | S. cerevisiae deletion strains, locus YLR357W, strain rsc2, active compounds read low 1.01 | S. cerevisiae deletion strains, locus YLR370C, strain arc18, active compounds read low 1.02 | S. cerevisiae deletion strains, locus YLR371W, strain rom2, active compounds read low 1.05 | S. cerevisiae deletion strains, locus YLR384C, strain iki3, active compounds read low 1.02 | S. cerevisiae deletion strains, locus YLR418C, strain cdc73, active compounds read low 1.09 | S. cerevisiae deletion strains, locus YML016C, strain PPZ1, active compounds read low 1.03 | S. cerevisiae deletion strains, locus YML032C, strain rad52, active compounds read low 1.03 | S. cerevisiae deletion strains, locus YML120C, strain ndi1, active compounds read low 1.01 | S. cerevisiae deletion strains, locus YML124C, strain tub3, active compounds read low 1.02 | S. cerevisiae deletion strains, locus YMR058W, strain fet3, active compounds read low 1.02 | S. cerevisiae deletion strains, locus YMR078C, strain ctf18, active compounds read low 1.03 | S. cerevisiae deletion strains, locus YMR125W, strain sto1, active compounds read low 1 | S. cerevisiae deletion strains, locus YMR129W, active compounds read low 1.01 | S. cerevisiae deletion strains, locus YMR205C, strain PFK2, active compounds read low 1.02 | S. cerevisiae deletion strains, locus YMR223W, strain ubp8, active compounds read low 1.05 | S. cerevisiae deletion strains, locus YMR231W, strain pep5, active compounds read low 1.01 | S. cerevisiae deletion strains, locus YMR307W, strain GAS1, active compounds read low 1.27 | S. cerevisiae deletion strains, locus YNL067W, strain RPL9B, active compounds read low 1.01 | S. cerevisiae deletion strains, locus YNL071W, strain lat1, active compounds read low 1.03 | S. cerevisiae deletion strains, locus YNL153C, strain GIM3, active compounds read low 1.05 | S. cerevisiae deletion strains, locus YNL183C, strain NPR1, active compounds read low 0.945 | S. cerevisiae deletion strains, locus YNL209W, strain ssb2, active compounds read low 1.02 | S. cerevisiae deletion strains, locus YNL233W, strain BNI4, active compounds read low 1.07 | S. cerevisiae deletion strains, locus YNL248C, strain rpa49, active compounds read low 1.01 | S. cerevisiae deletion strains, locus YNL250W, strain rad50, active compounds read low 1.06 | S. cerevisiae deletion strains, locus YNL271C, strain bni1, active compounds read low 1.04 | S. cerevisiae deletion strains, locus YNL298W, strain CLA4, active compounds read low 1.02 | S. cerevisiae deletion strains, locus YNL307C, strain MCK1, active compounds read low 1.03 | S. cerevisiae deletion strains, locus YNL322C, strain KRE1 (second series), active compounds read low 1.01 | S. cerevisiae deletion strains, locus YNL322C, strain KRE1, active compounds read low 1.02 | S. cerevisiae deletion strains, locus YNR049C, strain mso1, active compounds read low 1.02 | S. cerevisiae deletion strains, locus YNR052C, strain pop2, active compounds read low 1.03 | S. cerevisiae deletion strains, locus YOL012C, strain htz1 0.602 | S. cerevisiae deletion strains, locus YOL147C, strain pex11, active compounds read low 1.01 | S. cerevisiae deletion strains, locus YOR001W, strain rrp6, active compounds read low 1.04 | S. cerevisiae deletion strains, locus YOR061W, strain CKA2, active compounds read low 1.03 | S. cerevisiae deletion strains, locus YOR069W, strain VPS5, active compounds read low 1.02 | S. cerevisiae deletion strains, locus YOR070C, strain gyp1, active compounds read low 1.01 | S. cerevisiae deletion strains, locus YOR080W, strain dia2, active compounds read low 1.01 | S. cerevisiae deletion strains, locus YOR083W, strain WHI5, active compounds read low 1.02 | S. cerevisiae deletion strains, locus YOR106W, strain vam3, active compounds read low 1.01 | S. cerevisiae deletion strains, locus YOR136W, strain idh2, active compounds read low 1.04 | S. cerevisiae deletion strains, locus YOR144C, strain elg1, active compounds read low 1.01 | S. cerevisiae deletion strains, locus YOR184W, strain ser1, active compounds read low 1.06 | S. cerevisiae deletion strains, locus YOR231W, strain MKK1, active compounds read low 0.989 | S. cerevisiae deletion strains, locus YOR265W, strain rbl2, active compounds read low 1.01 | S. cerevisiae deletion strains, locus YOR270C, strain vph1, active compounds read low 1.06 | S. cerevisiae deletion strains, locus YOR290C, strain snf2, active compounds read low 1.03 | S. cerevisiae deletion strains, locus YOR316C, strain cot1, active compounds read low 1.02 | S. cerevisiae deletion strains, locus YPL051W, strain arl3, active compounds read low 0.997 | S. cerevisiae deletion strains, locus YPL055C, strain LGE1, active compounds read low 1.09 | S. cerevisiae deletion strains, locus YPL078C, strain atp4, active compounds read low 1.01 | S. cerevisiae deletion strains, locus YPL106C, strain sse1, active compounds read low 0.996 | S. cerevisiae deletion strains, locus YPL240C, strain hsp82, active compounds read low 1.01 | S. cerevisiae deletion strains, locus YPL241C, strain CIN2, active compounds read low 1.02 | S. cerevisiae deletion strains, locus YPL256C, strain CLN2, active compounds read low 0.995 | S. cerevisiae deletion strains, locus YPR119W, strain clb2, active compounds read low 1.03 | S. cerevisiae deletion strains, locus YPR141C, strain kar3, active compounds read low 1.03 | S. cerevisiae deletion strains, locus YPR163C, strain tif3, active compounds read low 1.04 | S. cerevisiae deletion strains, locus YPR167C, strain met16, active compounds read low 1.04 | S. cerevisiae deletion strains, strain wtn01, active compounds read low 1.03 | S. cerevisiae strains, strain wild type, active compounds read low 1.06
